# From PubChem BioAssay
# System: not listed separately
# Test: probe aLefty2 binding to arrayed compounds – biochemical, biotinylated probe, 635/667 nm fluorescence, primary screen (AID 1094);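 also: score merges spot fluorescence near 667 nm with spot signal-to-noise ratio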
# Settings: small-molecule microarray, higher = more signal
row,SMILES,composite z-score
1,CC[C@@H](O[Si](C#C[Si](C(C)C)(C(C)C)C(C)C)(C(C)C)C(C)C)c1cn(Cc2cccc(Cl)c2)nn1,-0.138
2,COC(=O)C1=CC(c2ccc(CO)cc2)=CC(C2CC2)N(Cc2cc3c(cc2Br)OCO3)C=C1C(=O)OC (stereo unspecified),0.479
3,O=C(NCCN1CCOCC1)[C@@H]1c2ccccc2C(=O)N(CC23CC4CC(CC(C4)C2)C3)[C@H]1c1ccc(CO)cc1,0.0735
4,COCCCNC(=O)[C@@]1(CCC(=O)OC(C)(C)C)N=C(c2ccc(OCCCO)cc2)O[C@H]1c1ccccc1,0.0296
5,CN1C2C=C(c3ccc(CO)cc3)C(C3C(=O)N(C(N)=O)C(=O)C32)C1C1CC1 (stereo unspecified),-0.178
6,N#Cc1ccc(NN2C(C(O)c3ccc(B(O)O)cc3)C=CC3CN(c4ccccc4)C(=O)C32)cc1 (stereo unspecified),-0.0576

# System: Noggin (protein binding on small-molecule microarray)
# Test: small molecules binding Noggin protein – biochemical, 635/667 nm fluorescence, primary screen (AID 1095);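 also: score merges 667 nm feature fluorescence with signal to noise over triplicate slides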
# Settings: 635 nm fluorescence, higher = more signal
row,SMILES,composite z-score
1,O=C(O)C1=CC[C@H]2C(=O)N(c3ccccc3)C(=O)[C@@H]12,-0.312
2,C=CC[C@H](OC(=O)Nc1ccc(SC)cc1)c1ccc(O)c(F)c1,-0.176
3,COC(=O)C1(CC(C)C)C=C2C(=C(C)C(=O)C2C)CN1 (stereo unspecified),-0.054
4,[N-]=[N+]=NCc1ccccc1C[C@]1(C(=O)N2CCCCC2)COC(c2ccc(OCCCO)cc2)=N1,0.683
5,C=C[C@H](C)[C@@H](OC(=O)Nc1ccc(SC)cc1)c1ccc(OCCO)cc1,1.05
6,COC(=O)Cn1c(C(=O)N(C)C)cc2c1C[C@H]1CN(C(=O)c3ccccc3)[C@@](Cc3ccccc3)(C(=O)OC)[C@@H]21,0.449
7,O=C1c2ccccc2[C@](Cc2ccccc2I)(C(=O)NCCN2CCOCC2)[C@H](c2ccc(CO)cc2)N1Cc1ccccc1C(F)(F)F,0.307
8,Cc1ccc(S[C@]2(C(=O)NCCN3CCOCC3)CC(=O)N(C(C)C)[C@@H]2c2ccc(CO)cc2I)cc1,-0.889
9,C=C(CCCC)C(=O)CC[C@H](OC(=O)c1ccccc1-c1ccccc1C(=O)O)c1cccc(OCCO)c1,0.135
10,[N-]=[N+]=Nc1ccccc1C[C@@]1(C(=O)NCc2ccccc2)N=C(c2ccc(OCCCO)cc2)O[C@@H]1c1ccccc1,0.922
11,C=CCNC(=O)[C@@H]1[C@H]2C(=O)O[C@H](c3ccccc3)[C@H](c3ccccc3)N2[C@H](c2ccc(OCCO)cc2)[C@@]12C(=O)Nc1ccc(C#CC3=CCCCC3)cc12,0.918
12,CC(C)C[C@@H]1NC(=O)[C@H]2C[C@@H](C(=O)O)[C@@H](c3cccc(OCCO)c3)N2C1=O,0.492
13,CC(C)c1ccc(NN2C(C(O)C(C)c3ccccc3)C=CC3C(=O)N(c4ccccc4)C(=O)C32)cc1 (stereo unspecified),0.272
14,Cc1ccc(S(=O)(=O)N2[C@@H](c3ccccc3)C(C(=O)O)=C[C@H]2C(C)(C)C)cc1,0.126
15,CCOC(=O)C1=CC[C@@H](c2ccccc2)N(S(=O)(=O)c2ccc(C)cc2)[C@@H]1C#N,-0.59
16,COCCOC(=O)N1C(=O)[C@@]2(c3cc(C#CCC(C(=O)OC)C(=O)OC)ccc31)[C@H](C(=O)N1CCc3cc(OC)c(OC)cc3C1)[C@H]1C(=O)O[C@H](c3ccccc3)[C@H](c3ccccc3)N1[C@@H]2c1ccccc1OCCO,1.76
17,CN(C)CCCC[C@@H]1NC(=O)[C@H]2C[C@@H](C(=O)NCCCCCCNC(=O)CS)[C@@H](c3cccc(OCCO)c3)N2C1=O,-0.0227
18,COc1cc2c(cc1O)C(C)N(Cc1sc3ccccc3c1Cl)CC2 (stereo unspecified),-0.417

row,SMILES,composite z-score
1,COCCOC(=O)N1C(=O)[C@@]2(c3cc(C#CCC(C(=O)OC)C(=O)OC)ccc31)[C@H](c1ccc(O)cc1)N1[C@H](c3ccccc3)[C@H](c3ccccc3)OC(=O)[C@H]1[C@@H]2C(=O)N1CCc2cc(OC)c(OC)cc2C1,1.12
2,CCOC(=O)C1=CCC(c2ccncc2)N(S(=O)(=O)c2ccc(C)cc2)C1 (stereo unspecified),0.361
3,COC(=O)[C@@]1(Cc2ccc(F)cc2)[C@H]2c3cc(C(=O)N4CCCC4)n(Cc4ccc(C(F)(F)F)nc4)c3C[C@H]2CN1C(=O)c1ccccc1,0.373
4,CC(C)(C)OC(=O)CC[C@@]1(C(N)=O)N=C(c2ccc(OCCCO)cc2)O[C@@H]1c1ccccc1CN=[N+]=[N-],0.324
5,C=CCNC(=O)[C@H]1[C@@H]2C(=O)O[C@@H](c3ccccc3)[C@@H](c3ccccc3)N2[C@@H](c2ccc(OCCO)cc2)[C@]12C(=O)N(C(=O)OCCOC)c1ccc(C#CCC(C(=O)OC)C(=O)OC)cc12,1.42
6,C=CCOC(=O)[C@H]1[C@@H]2C(=O)O[C@@H](c3ccccc3)[C@@H](c3ccccc3)N2[C@@H](c2ccc(OCCOC(=O)[C@@H]3C[C@@H]4C(=O)N[C@@H](Cc5ccccc5)C(=O)N4[C@@H]3c3ccc(O)cc3)cc2)[C@]12C(=O)Nc1ccc(I)cc12,1.49
7,CCN1C(=O)C2CC(=O)C3C(CN(S(=O)(=O)c4ccc(C)cc4)C3c3ccc(C)cc3)C2C1=O (stereo unspecified),-0.841
8,C=C(C)C1CN([C@H](CO)c2ccccc2)C(=O)/C1=C\c1ccccc1 (stereo partly specified),0.467
9,C=C(COC)C(=O)CC[C@H](OC(C)=O)c1ccc(CO)o1,1.31
10,COC(=O)C(CC#Cc1ccc2c(c1)[C@]1(C(=O)N2)[C@H](C(=O)NC[C@H](O)c2ccccc2)[C@H]2C(=O)O[C@H](c3ccccc3)[C@H](c3ccccc3)N2[C@@H]1c1ccc(O)cc1)C(=O)OC,0.264
11,C=C[C@H](OC)[C@@H](O)c1ccc(OC)c(O)c1,-0.81
12,CC[C@@H](O[Si](C#C[Si](C(C)C)(C(C)C)C(C)C)(C(C)C)C(C)C)c1cn(Cc2cccc(Cl)c2)nn1,0.523
13,COC(=O)C1=CC(c2ccc(CO)cc2)=CC(C2CC2)N(Cc2cc3c(cc2Br)OCO3)C=C1C(=O)OC (stereo unspecified),0.092
14,O=C(NCCN1CCOCC1)[C@@H]1c2ccccc2C(=O)N(CC23CC4CC(CC(C4)C2)C3)[C@H]1c1ccc(CO)cc1,0.495
15,COCCCNC(=O)[C@@]1(CCC(=O)OC(C)(C)C)N=C(c2ccc(OCCCO)cc2)O[C@H]1c1ccccc1,1.56
16,CN1C2C=C(c3ccc(CO)cc3)C(C3C(=O)N(C(N)=O)C(=O)C32)C1C1CC1 (stereo unspecified),-0.4
17,N#Cc1ccc(NN2C(C(O)c3ccc(B(O)O)cc3)C=CC3CN(c4ccccc4)C(=O)C32)cc1 (stereo unspecified),-0.345
